PrPC surface inh – reduces human prion protein on the cell surface. P04156. cell surface PrPC, TR-FRET read-out. inhibition, % at 13.8 µM. actives 0.43% (n = 370,000). AID 720596; in the data active = inhibition above about 24%; also: 0% = median of the test wells and 100% = reference compound wells
GDH-TPI counter-1 – inhibits GDH-TPI coupling enzymes, artifact for Mtb FBA screen; GDH-TPI coupled enzyme counterscreen, NADH absorbance; inhibition, % at 4.8 µM; actives 1.2% (n = 360,000); AID 588335; in the data active = inhibition above about 30%;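 also: 0% = DMSO wells and 100% = wells lacking the enzyme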
PfHsp40 yeast – restores yeast growth despite PfHsp40 toxicity. S. cerevisiae expressing PfHsp40, growth rescue, ATP luminescence. growth rescue, % at 12.5 µM. actives 0.68% (n = 340,000). AID 504582; in the data active = growth rescue above about 28%, passing the limit was not always enough;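 also: yeast W303a lacking pdr1 and pdr3 grown in galactose medium; growth measured after three days at 30 °C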
Mtb FBA inh – inhibits M. tuberculosis FBA enzyme; P9WQA3; purified M. tuberculosis FBA, fluorescence read-out; inhibition, % at 1 µM; actives 2.3% (n = 360,000); AID 588726;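 also: 0% = vehicle and 100% = reference inhibitor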
Target sequence (P9WQA3 whole entry, looked up): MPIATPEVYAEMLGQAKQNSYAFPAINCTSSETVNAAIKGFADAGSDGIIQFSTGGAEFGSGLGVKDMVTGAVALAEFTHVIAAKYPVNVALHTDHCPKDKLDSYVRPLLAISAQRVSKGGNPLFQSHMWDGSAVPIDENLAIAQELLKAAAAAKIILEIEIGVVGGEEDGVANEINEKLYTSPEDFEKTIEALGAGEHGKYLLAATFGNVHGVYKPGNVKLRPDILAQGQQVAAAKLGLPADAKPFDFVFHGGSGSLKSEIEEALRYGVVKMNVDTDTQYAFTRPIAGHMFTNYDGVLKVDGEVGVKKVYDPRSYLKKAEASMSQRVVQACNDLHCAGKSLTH
PrP UTR inh – suppresses PrP 5' UTR mRNA reporter expression. cell-based PrP 5' UTR mRNA reporter, plate reader. AID 488862. inhibition, % (test concentration not listed). actives 0.35% (n = 340,000); in the data active = inhibition above about 52%; also: 0 = median of the neutral control wells
BJeLR viability – kills HRASV12-expressing BJeLR cells; BJeLR (HRASV12) viability, CellTiter-Glo ATP luminescence, 48 h; inhibition, % (concentration not given with the values); actives 0.17% (n = 300,000); AID 1554; in the data active = inhibition above about 50%
Mtb FBA inh conf – confirmation of M. tuberculosis fructose-bisphosphate aldolase inhibitors | purified M. tuberculosis FBA, fluorescence read-out | shares compounds with Mtb FBA inh | inhibition, % at 1 µM | actives 78% (n = 5,600);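 also: 0% = vehicle wells and 100% = reference inhibitor wells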
GDH-TPI counter-2 – inhibits GDH-TPI coupling enzymes, flagging Mtb FBA hits; inhibition, % at 1 µM; shares compounds with Mtb FBA inh; actives 81% (n = 5,600); GDH-TPI coupled enzyme counterscreen, fluorescence; in the data active = inhibition above about 10%
Starred values were filed as active, the others as inactive; . = no result shown; + = active, no number. Rows were chosen to be rich in hits. Some 4.5% of all compounds tested hit in one or more screens of this group. Rule as the data show it, unless noted: active = inhibition above about 27%; inactive = the rest.

SMILES | PrPC surface inh | GDH-TPI counter-1 | PfHsp40 yeast | Mtb FBA inh | PrP UTR inh | BJeLR viability | Mtb FBA inh conf | GDH-TPI counter-2
Cn1c(=O)cc(Nc2ccccc2)c2c(=O)n(-c3ccccc3)c(=O)n(-c3ccccc3)c21 | 6 | 5 | 0 | -2 | -15 | 2 | . | .
O=C(O)c1ccccc1NS(=O)(=O)c1ccc(NN=Cc2ccc(F)cc2)c([N+](=O)[O-])c1 | . | 13 | 2 | -2 | -11 | . | . | .
COc1ccc(CS(=O)c2nc(C)cc(C)c2S(C)(=O)=O)cc1 (stereo not given) | 0 | 7 | 2 | 0 | -23 | 6 | . | .
C[C@@]12C(=O)Nc3ccc(F)cc3C(=O)N1[C@H]1c3cc(Cl)ccc3OC[C@@H]1[C@@H]2c1ccccc1 | -1 | 9 | 1 | 2 | 1 | . | . | .
CC1(C)C2CCC1(CS(=O)(=O)N1CCC(C(=O)O)CC1)C(=O)C2 (stereo not given) | 5 | -1 | 1 | -6 | -5 | -2 | . | .
CCOC(=O)C1CCCN(C(=O)CCC(=O)Nc2ccc3nc(N4CCOCC4)cc(C)c3c2)C1 (stereo not given) | -6 | 12 | -1 | 67* | -30 | -12 | 89* | 69*
Cc1c(C(=O)OCC(=O)NCc2ccc3c(c2)OCO3)cccc1[N+](=O)[O-] | 4 | 1 | 1 | -1 | -8 | -2 | . | .
COc1ccc(C2Nc3ccccc3C(=O)N2Cc2ccccc2)cc1CN1CCOCC1 (stereo not given) | -9 | 5 | 0 | 97* | 3 | -21 | 58* | 50*
Cc1ccccc1N(C(=O)c1snc(C(N)=O)c1N)C(C(=O)NC1CCCCC1)c1ccc(O)cc1 (stereo not given) | 7 | 8 | -1 | 35* | 52 | 1 | 6 | 0
Cc1ccc2[nH]c3c(N4CCOCC4)ncnc3c2c1 | 6 | 21 | 0 | 82* | -34 | 35 | 178* | 145*
COc1ccc(C2C(C(=O)N3CCOCC3)=C(C)NC3=C2C(=O)CC(C)(C)C3)c(OC)c1 (stereo not given) | -2 | 9 | 0 | 58* | -27 | 1 | + | +
Cc1nnc(SCC(=O)NC2CCCc3c2cnn3-c2ccccc2F)o1 (stereo not given) | 2 | -1 | 1 | 0 | -7 | 2 | . | .
CCc1ccccc1Oc1coc2cc(O)ccc2c1=O | 4 | 15 | 2 | 31* | -5 | 0 | 111* | 75*
Cc1c2ccccc2nc2ccccc12 | 2 | 17 | 2 | 64* | -15 | -16 | 199* | 123*
CCCCN1C[C@H](CO)Oc2cccc(F)c2S1(=O)=O | 3 | 6 | -1 | 0 | -10 | . | . | .
CCc1ccc2oc(-c3ccc(NC(C)=O)cc3)nc2c1 | 10 | -5 | 2 | 69* | -45 | 16 | 181* | 126*
COC(=O)CSc1nc2cc(OC)ccc2cc1C#N | -6 | 7 | -1 | 8 | -96 | -5 | . | .
O=C(c1ccco1)N1N=C(c2cccs2)CC1c1ccc(F)cc1 (stereo not given) | 6 | 21 | 0 | 1 | -21 | 5 | . | .
O=C(N/N=C\c1ccc(OC(=O)c2ccco2)cc1)c1ccc(Cl)cc1 | -1 | 12 | 0 | -3 | -38 | -25 | . | .
CCOc1ccc(-c2cc(N)n(S(=O)(=O)c3ccc(OC)c(OC)c3)n2)cc1 | 12 | -2 | 3 | 1 | -27 | 9 | . | .
CCN(C(=O)c1ccc2c(OC)n(CC)nc2c1)c1ccc(OC)cc1 | -4 | 3 | -1 | 31* | -20 | -2 | -3 | -5
C=C(Cl)COc1cc(C)cc2oc(=O)cc(CC)c12 | 2 | 4 | 0 | 32* | -1 | 7 | 146* | 118*
Cc1c(Br)c(=O)oc2c(Br)c(O)ccc12 | 2 | -6 | -1 | 36* | -1 | -1 | 43* | 28*
COc1ccc(-c2ccc3nnc(SCC(=O)N4CCCC4)n3n2)cc1 | -35 | 3 | 2 | 27* | -12 | 2 | 189* | 160*
O=C(COC(=O)CN1C(=O)COc2ccccc21)NCc1ccc(F)cc1 | 0 | -1 | 1 | 0 | -10 | 8 | . | .
COc1ccc(CCNC(=O)c2cc3c(=O)n4cccc(C)c4nc3s2)cc1OC | -3 | -9 | -1 | 1 | -26 | -9 | . | .
COc1cccc(-c2cc3nc(-c4ccccc4)cc(N4CCN(C(=O)c5ccoc5)CC4)n3n2)c1 | 5 | -3 | . | 62* | . | . | 151* | 102*
CC(=O)C1=C(O)C(CSCc2ccccc2)N(C)C1=O (stereo not given) | 6 | 12 | -1 | 5 | -8 | . | . | .
C#CCn1c(=NC(=O)CN2C(=O)CCC2=O)sc2cccc(OC)c21 | -3 | 2 | 0 | 14 | -14 | -7 | . | .
